# In publication PMC7862700, “An all-to-all approach to the identification of sequence-specific readers for epigenetic DNA modifications on cytosine”:
# Experiments:
# Test in all cases: DAPPL (digital affinity profiling via proximity ligation, sequencing); 10 mM Tris-HCl pH 7.5, 50 mM NaCl, 1 mM DTT, 4% glycerol, room temperature, 30 min; GST-TFs on glutathione beads, 16-mer random dsDNA library, 0.1% formaldehyde crosslink after washing; high values mean tight binding
# Details in all cases: protein: recombinant; tags: N-terminal GST; dsDNA, one strand shown
# FLI1 = target: T1, FLI1 (Homo sapiens, UniProt Q01543 1-452)
# T1 sequence: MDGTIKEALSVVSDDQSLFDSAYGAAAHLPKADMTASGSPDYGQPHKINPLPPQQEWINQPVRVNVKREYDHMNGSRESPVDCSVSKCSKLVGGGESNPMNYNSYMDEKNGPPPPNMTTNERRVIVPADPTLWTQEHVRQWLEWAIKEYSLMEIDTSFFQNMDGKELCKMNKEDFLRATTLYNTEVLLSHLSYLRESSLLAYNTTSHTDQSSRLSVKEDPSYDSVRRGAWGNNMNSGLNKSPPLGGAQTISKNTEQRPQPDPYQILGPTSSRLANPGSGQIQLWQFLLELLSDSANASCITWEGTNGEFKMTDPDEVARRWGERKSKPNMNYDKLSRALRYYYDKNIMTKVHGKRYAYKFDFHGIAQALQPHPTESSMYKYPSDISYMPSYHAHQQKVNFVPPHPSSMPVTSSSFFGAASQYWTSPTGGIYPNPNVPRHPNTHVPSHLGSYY
# Procedure, shortened: (§1)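 Binding signal is defined as a hexamer's read frequency for one factor over its frequency for the tag-only sample. To obtain reads, GST-fused human transcription factors were expressed in yeast, captured on glutathione beads, barcoded with DNA and pooled with that sample. Pools met 200 nmole of a 16-mer random double-stranded DNA library in Tris/NaCl/DTT/glycerol buffer for 30 min at room temperature before washing, 0.1% formaldehyde crosslinking, proximity ligation (BsaI/T4 ligase, 1 h, 37 °C), PCR and Illumina NextSeq500 sequencing.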
# ELK1 = target: T2, ELK1 (Homo sapiens, UniProt P19419 1-428)
# T2 sequence: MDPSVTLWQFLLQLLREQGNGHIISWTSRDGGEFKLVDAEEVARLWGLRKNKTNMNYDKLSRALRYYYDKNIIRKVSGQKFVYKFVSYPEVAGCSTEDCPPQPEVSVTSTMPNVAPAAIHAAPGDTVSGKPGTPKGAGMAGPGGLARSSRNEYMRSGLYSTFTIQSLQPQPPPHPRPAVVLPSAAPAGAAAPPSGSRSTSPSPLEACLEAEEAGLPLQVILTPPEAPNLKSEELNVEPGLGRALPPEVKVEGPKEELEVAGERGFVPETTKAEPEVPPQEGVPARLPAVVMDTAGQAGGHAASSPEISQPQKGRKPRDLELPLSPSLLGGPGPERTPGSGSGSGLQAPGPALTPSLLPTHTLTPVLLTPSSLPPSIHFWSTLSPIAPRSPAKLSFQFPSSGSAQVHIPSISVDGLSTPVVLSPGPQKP
# Procedure, shortened: as §1
# GABPA = target: T3, GABPA (Homo sapiens, UniProt Q06546 1-454)
# T3 sequence: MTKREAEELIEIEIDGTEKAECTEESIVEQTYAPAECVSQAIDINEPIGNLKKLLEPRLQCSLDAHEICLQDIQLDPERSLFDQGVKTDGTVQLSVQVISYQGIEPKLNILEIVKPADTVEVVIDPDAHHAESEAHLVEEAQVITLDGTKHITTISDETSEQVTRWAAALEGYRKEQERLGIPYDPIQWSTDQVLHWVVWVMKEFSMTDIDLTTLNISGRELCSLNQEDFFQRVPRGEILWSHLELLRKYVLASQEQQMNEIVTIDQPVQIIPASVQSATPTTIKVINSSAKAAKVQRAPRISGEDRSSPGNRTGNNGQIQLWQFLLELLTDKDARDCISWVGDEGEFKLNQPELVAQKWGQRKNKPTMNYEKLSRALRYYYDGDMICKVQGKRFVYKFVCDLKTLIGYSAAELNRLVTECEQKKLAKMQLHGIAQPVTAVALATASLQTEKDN
# Procedure, shortened: as §1
# ERG = target: T4, ERG (Homo sapiens, UniProt P11308 1-479)
# T4 sequence: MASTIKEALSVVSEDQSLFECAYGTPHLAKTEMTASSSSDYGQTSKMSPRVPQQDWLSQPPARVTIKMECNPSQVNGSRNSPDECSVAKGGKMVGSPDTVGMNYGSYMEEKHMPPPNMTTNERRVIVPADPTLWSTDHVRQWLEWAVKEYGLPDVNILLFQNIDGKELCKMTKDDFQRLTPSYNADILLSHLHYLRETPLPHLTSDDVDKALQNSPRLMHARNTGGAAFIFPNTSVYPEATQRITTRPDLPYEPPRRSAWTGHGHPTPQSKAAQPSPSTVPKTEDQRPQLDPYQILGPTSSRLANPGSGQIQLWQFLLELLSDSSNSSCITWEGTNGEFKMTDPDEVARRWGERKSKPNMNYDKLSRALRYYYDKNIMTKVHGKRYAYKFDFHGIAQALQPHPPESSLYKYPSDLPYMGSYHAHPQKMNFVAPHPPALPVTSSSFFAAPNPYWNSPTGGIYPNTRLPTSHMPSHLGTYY
# Procedure, shortened: as §1
# ELF1 = ELF1 (Homo sapiens, UniProt P32519 1-619)
# Chain of ELF1 (P32519 whole entry): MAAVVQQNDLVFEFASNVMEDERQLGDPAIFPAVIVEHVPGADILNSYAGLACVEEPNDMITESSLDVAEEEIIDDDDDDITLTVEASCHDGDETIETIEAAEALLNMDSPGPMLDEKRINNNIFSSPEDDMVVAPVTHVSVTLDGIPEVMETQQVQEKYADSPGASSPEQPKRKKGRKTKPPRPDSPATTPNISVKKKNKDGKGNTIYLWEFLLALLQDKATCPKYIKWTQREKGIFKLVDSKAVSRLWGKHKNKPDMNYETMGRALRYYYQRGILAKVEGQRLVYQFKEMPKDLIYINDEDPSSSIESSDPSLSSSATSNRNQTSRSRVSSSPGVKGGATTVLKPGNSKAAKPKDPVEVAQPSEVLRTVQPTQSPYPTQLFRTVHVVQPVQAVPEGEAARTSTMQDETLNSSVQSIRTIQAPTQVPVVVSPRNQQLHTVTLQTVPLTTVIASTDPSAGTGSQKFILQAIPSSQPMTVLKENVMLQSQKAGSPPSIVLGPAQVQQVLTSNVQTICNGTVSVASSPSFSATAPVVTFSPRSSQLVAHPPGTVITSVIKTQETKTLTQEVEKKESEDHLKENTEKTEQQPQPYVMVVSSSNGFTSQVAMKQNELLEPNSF
# Procedure, shortened: as §1
# EHF = target: T5, EHF (Homo sapiens, UniProt Q9NZC4 1-300)
# T5 sequence: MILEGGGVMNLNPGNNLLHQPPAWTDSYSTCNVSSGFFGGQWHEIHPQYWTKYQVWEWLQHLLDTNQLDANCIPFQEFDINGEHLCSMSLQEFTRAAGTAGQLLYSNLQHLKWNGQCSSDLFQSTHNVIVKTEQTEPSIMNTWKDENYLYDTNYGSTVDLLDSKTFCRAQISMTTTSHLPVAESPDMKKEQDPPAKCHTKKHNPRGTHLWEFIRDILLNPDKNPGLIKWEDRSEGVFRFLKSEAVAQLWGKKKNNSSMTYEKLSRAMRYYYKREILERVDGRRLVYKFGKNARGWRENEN
# Procedure, shortened: as §1
# SPI1 = SPI1 (Homo sapiens, UniProt P17947 1-270)
# Procedure, shortened: as §1
# SPIB = SPIB (Homo sapiens, UniProt Q01892 1-262)
# Chain of SPIB (Q01892 whole entry): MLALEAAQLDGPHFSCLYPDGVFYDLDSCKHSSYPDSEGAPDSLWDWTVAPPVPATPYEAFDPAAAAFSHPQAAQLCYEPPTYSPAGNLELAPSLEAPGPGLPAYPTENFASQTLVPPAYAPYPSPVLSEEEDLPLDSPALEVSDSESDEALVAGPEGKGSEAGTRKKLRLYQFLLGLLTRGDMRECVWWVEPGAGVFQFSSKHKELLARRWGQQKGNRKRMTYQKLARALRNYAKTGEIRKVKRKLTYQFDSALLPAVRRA
# Procedure, shortened: as §1
# ELK3 = target: T6, ELK3 (Homo sapiens, UniProt P41970 1-407)
# T6 sequence: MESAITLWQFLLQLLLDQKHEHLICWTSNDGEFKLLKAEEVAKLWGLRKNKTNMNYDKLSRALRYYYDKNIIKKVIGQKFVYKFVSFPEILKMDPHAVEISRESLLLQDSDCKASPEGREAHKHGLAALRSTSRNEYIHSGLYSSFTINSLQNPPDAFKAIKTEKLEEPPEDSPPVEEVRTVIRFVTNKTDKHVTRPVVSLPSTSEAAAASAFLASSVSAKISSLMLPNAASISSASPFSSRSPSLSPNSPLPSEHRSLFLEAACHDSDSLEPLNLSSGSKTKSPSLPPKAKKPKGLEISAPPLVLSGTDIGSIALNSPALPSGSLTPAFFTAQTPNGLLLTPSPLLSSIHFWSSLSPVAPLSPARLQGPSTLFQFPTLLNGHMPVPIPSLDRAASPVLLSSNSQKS
# Procedure, shortened: as §1
# ETV5 = ETV5 (Homo sapiens, UniProt P41161 1-510)
# Chain of ETV5 (P41161 whole entry): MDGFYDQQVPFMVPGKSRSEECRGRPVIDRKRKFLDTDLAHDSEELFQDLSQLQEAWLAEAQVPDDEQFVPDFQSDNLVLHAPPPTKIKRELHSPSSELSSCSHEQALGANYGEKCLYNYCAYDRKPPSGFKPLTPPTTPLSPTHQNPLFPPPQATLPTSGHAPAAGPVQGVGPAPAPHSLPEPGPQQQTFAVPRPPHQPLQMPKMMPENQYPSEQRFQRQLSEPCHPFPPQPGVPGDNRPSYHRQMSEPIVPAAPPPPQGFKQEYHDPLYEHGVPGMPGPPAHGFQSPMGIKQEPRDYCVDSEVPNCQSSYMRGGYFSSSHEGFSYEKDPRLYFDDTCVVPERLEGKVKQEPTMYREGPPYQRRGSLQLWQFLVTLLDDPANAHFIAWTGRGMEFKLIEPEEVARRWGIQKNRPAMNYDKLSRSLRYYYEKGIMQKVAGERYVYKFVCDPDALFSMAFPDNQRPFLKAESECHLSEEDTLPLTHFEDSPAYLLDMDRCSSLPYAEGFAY
# Procedure, shortened: as §1
# ELF4 = ELF4 (Homo sapiens, UniProt Q99607 1-663)
# Chain of ELF4 (Q99607 whole entry): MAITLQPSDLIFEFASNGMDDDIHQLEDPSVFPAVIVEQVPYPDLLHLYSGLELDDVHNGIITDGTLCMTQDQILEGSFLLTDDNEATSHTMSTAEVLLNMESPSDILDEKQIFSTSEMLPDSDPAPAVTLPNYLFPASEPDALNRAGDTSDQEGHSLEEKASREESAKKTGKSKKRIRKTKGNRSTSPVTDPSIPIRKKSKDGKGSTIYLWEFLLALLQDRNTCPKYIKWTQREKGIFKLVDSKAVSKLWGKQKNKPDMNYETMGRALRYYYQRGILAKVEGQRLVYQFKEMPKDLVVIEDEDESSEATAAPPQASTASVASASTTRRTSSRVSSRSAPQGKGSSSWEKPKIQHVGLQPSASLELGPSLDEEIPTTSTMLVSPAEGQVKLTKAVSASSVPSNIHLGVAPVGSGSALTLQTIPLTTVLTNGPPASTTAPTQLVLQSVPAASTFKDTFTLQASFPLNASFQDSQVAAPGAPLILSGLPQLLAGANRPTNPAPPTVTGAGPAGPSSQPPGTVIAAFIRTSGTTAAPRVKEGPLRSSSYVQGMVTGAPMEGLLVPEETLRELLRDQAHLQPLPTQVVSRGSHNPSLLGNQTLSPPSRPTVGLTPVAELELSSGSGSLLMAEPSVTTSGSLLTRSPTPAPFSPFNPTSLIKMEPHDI
# Procedure, shortened: as §1
# ETV2 = target: T7, ETV2 (Homo sapiens, UniProt O00321 1-342)
# T7 sequence: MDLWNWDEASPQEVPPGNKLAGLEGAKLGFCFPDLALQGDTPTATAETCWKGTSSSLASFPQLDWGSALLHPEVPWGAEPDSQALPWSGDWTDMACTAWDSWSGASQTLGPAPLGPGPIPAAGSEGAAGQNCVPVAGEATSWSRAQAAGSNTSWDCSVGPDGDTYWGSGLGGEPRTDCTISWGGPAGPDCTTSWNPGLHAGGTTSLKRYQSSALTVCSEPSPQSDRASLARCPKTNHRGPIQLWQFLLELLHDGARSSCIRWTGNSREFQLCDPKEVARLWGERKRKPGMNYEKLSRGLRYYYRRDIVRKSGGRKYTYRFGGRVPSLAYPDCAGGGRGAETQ
# Procedure, shortened: as §1
# ELF3 = target: T8, ELF3 (Homo sapiens, UniProt P78545 1-371)
# T8 sequence: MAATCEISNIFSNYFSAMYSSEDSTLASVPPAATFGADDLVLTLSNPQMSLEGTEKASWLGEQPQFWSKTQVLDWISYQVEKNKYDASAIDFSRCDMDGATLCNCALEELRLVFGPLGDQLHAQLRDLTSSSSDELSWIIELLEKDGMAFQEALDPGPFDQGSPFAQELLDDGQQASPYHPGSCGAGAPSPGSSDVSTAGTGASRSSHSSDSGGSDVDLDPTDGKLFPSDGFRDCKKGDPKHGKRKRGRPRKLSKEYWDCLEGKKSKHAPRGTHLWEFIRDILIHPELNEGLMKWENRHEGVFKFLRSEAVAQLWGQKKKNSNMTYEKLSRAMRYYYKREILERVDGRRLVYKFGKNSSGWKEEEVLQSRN
# Procedure, shortened: as §1
# ETV1 = ETV1 (Homo sapiens, UniProt P50549 1-477)
# Chain of ETV1 (P50549 whole entry): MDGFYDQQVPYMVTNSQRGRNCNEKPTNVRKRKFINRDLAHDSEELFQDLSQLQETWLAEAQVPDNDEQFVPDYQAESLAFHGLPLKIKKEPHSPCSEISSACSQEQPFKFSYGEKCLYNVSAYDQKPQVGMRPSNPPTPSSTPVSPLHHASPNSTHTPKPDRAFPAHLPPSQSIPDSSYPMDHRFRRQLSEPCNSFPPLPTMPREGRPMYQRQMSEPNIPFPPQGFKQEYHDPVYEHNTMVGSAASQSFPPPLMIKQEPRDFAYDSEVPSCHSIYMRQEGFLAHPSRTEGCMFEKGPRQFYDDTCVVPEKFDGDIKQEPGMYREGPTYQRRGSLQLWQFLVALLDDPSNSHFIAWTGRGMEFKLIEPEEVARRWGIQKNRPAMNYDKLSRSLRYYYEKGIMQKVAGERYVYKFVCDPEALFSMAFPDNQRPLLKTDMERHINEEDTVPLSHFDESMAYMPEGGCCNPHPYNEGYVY
# Procedure, shortened: as §1
# ETV3L = target: T9, ETV3L (Homo sapiens, UniProt Q6ZN32 1-361)
# T9 sequence: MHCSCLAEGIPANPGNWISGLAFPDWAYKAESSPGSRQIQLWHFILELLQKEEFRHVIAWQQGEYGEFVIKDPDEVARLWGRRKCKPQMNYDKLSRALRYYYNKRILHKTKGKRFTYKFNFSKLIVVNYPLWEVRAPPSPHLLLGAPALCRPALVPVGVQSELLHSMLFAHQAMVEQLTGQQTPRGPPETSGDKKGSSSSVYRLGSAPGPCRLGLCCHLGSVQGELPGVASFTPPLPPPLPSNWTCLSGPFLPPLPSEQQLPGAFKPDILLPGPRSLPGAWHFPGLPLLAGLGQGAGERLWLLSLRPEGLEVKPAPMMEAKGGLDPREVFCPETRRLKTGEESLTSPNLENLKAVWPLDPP
# Procedure, shortened: as §1
# ETS2 = target: T10, ETS2 (Homo sapiens, UniProt P15036 1-469)
# T10 sequence: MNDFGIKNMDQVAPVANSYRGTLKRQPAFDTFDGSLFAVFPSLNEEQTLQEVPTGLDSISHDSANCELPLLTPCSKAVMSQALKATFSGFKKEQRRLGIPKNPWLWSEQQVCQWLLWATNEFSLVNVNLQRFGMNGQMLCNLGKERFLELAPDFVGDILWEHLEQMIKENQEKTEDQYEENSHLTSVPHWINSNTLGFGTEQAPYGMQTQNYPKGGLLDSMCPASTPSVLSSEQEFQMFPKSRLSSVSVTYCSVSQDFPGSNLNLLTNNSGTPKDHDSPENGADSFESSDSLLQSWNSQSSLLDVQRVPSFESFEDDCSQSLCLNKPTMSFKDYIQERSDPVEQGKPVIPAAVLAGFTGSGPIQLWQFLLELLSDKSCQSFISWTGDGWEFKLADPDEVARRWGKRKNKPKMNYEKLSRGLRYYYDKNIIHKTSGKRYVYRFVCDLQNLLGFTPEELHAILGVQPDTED
# Procedure, shortened: as §1
# ETV7 = target: T11, ETV7 (Homo sapiens, UniProt Q9Y603 1-341)
# T11 sequence: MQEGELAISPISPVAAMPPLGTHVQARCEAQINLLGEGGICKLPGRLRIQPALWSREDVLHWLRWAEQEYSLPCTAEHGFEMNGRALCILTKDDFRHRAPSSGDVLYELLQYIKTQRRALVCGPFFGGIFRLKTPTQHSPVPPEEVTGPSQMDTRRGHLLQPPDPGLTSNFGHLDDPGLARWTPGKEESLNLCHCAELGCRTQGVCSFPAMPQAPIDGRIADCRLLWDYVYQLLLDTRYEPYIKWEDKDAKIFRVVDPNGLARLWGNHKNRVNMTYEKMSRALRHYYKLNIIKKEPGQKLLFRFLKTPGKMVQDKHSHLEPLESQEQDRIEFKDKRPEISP
# Procedure, shortened: as §1
# ETV3 = target: T12, ETV3 (Homo sapiens, UniProt P41162-2 1-143)
# T12 sequence: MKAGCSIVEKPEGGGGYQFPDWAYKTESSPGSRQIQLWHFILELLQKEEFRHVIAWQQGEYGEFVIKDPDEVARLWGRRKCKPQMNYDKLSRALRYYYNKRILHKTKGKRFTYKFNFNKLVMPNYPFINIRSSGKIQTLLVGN
# Procedure, shortened: as §1
# ETV6 = ETV6 (Homo sapiens, UniProt P41212 1-452)
# Chain of ETV6 (P41212 whole entry): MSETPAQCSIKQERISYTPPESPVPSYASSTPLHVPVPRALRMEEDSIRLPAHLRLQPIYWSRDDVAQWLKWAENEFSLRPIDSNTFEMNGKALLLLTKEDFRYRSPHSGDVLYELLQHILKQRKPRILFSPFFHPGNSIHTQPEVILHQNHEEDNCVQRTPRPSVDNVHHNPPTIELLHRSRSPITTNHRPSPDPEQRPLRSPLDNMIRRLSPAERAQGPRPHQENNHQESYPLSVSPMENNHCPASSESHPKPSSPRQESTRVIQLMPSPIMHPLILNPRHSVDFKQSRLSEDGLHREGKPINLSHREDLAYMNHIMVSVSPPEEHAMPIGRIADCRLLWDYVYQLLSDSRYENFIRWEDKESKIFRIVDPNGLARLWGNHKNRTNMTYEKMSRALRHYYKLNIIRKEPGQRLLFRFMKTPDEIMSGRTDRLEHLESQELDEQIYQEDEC
# Procedure, shortened: as §1
sequence,measurement,setting,value
CGCCTG,binding signal,FLI1,"1.11 fold enrichment (6-mer frequency, TF over GST control)"
same,binding signal,ELK1,"1.17 fold enrichment (6-mer frequency, TF over GST control)"
same,binding signal,GABPA,"1.08 fold enrichment (6-mer frequency, TF over GST control)"
same,binding signal,ERG,"1.15 fold enrichment (6-mer frequency, TF over GST control)"
same,binding signal,ELF1,"1.12 fold enrichment (6-mer frequency, TF over GST control)"
same,binding signal,EHF,"1.11 fold enrichment (6-mer frequency, TF over GST control)"
same,binding signal,SPI1,"1.1 fold enrichment (6-mer frequency, TF over GST control)"
same,binding signal,SPIB,"1.07 fold enrichment (6-mer frequency, TF over GST control)"
same,binding signal,ELK3,"1.06 fold enrichment (6-mer frequency, TF over GST control)"
same,binding signal,ETV5,"1.18 fold enrichment (6-mer frequency, TF over GST control)"
same,binding signal,ELF4,"1.05 fold enrichment (6-mer frequency, TF over GST control)"
same,binding signal,ETV2,"1.01 fold enrichment (6-mer frequency, TF over GST control)"
same,binding signal,ELF3,"1.19 fold enrichment (6-mer frequency, TF over GST control)"
same,binding signal,ETV1,"1.09 fold enrichment (6-mer frequency, TF over GST control)"
same,binding signal,ETV3L,"1.1 fold enrichment (6-mer frequency, TF over GST control)"
same,binding signal,ETS2,"1.12 fold enrichment (6-mer frequency, TF over GST control)"
same,binding signal,ETV7,"1.01 fold enrichment (6-mer frequency, TF over GST control)"
same,binding signal,ETV3,"1.06 fold enrichment (6-mer frequency, TF over GST control)"
same,binding signal,ETV6,"1.14 fold enrichment (6-mer frequency, TF over GST control)"
